What all share (test): NCI-60 one-dose screen, 48 h (100 = growth as untreated, 0 = no growth, -100 = all killed)
Holding throughout (conditions): 10 µM unless noted

For assay [1], the system named is DU-145 prostate.
In assay [2] the test system is K-562 leukemia.
Assay [3] relates to MALME-3M melanoma.
For assay [4], the system named is MDA-MB-231 breast.
Assay [5] has as its system RXF 393 renal.
In assay [6] the test system is SF-268 CNS.
The test system of assay [7] is SF-295 CNS.
Assay [8] deals with SF-539 CNS.
Assay [9] relates to UACC-257 melanoma.
Assay [10] relates to M14 melanoma.

For 14 molecules, growth results are on record in PubChem BioAssay (NCI).

This is part of a sample that, as a whole, favours compounds with a hit. Of some 83,000 tested, about 20% had one in any assay.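 Treatment: one concentration, 48 hours, 96-well format. Scoring: percent growth, with anything below 10 considered active.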 Values without a mark were called inactive. The source made the active and inactive calls.

Consider `CCN(CC)c1ccc2nc3c4ccccc4c(=NC(=O)c4ccccc4-c4c5ccc(N(CC)CC)cc5[o+]c5cc(N(CC)CC)ccc45)cc-3oc2c1`, for which the growth in assay [1] is -89.4% (active); in assay [2], -85.7% (active); in assay [3] it was 54.9%; in assay [4] it was 52.8%; in [5] it was 61.6%; in assay [6], 60.5%. Besides, the growth is -50.3% (active) in [7], 67% in [8], 49.7% in assay [9] and -3.37% (active) in assay [10].
For `C[n+]1cccc(CC(=O)NO)c1`, the growth in assay [1] is 109%; in assay [2], 94.4%; in [3], 104%; in [4] it was 100%; in assay [5], 106%; in assay [6] it was 104%. Also, the growth was 113% in [7], 90.9% in [8], 67.7% in assay [9] and 99.2% in assay [10].
For `CCCCCS(=O)(=O)Nc1ccc(C(=O)O)cc1`, the growth in assay [1] is 103%; in [2], 104%; in [3], 98.2%; in [4], 106%; in assay [5], 114%; in assay [6], 101%. Further, the growth is 110% in assay [7], 102% in assay [8], 95% in assay [9] and 101% in assay [10].
Take `CC(C)(C)c1ccc(/C=C/C(=O)Nc2ccc(O)cc2)cc1`: the growth in assay [1] was 70.3%; in [2], 4.2% (active); in assay [3] it was 67%; in assay [4], 53%; in assay [5], 90.9%; in assay [6] it was 59.7%. Moreover, the growth in assay [7] is 79.5%; in assay [8], 40.6%; in [9], 64.9%; in [10], 28.4%.
Take `Cc1ccc(CCC(=O)Nc2ncc(Cc3cc(Cl)ccc3Cl)s2)o1`: the growth was 13.8% in [1]; 9.78% (active) in assay [2]; 41.5% in assay [3]; 12.4% in assay [4]; -8.55% (active) in [5]; 57.6% in assay [6]. Besides, the growth in [7] was 7.41% (active); in assay [8], -16.4% (active); in assay [9] it was 66.9%; in [10], 6.18% (active).
As for `COc1cccc(-c2nc3sccn3c2-c2ccnc(NCCNS(=O)(=O)c3ccc(C(F)(F)F)cc3)c2)c1`, the growth in [1] is 49.4%; in assay [2], 25.7%; in assay [3] it was 42.2%; in assay [4], 70.1%; in [5], 34%; in assay [6], 35.8%. In addition, the growth in assay [7] is 27.7%; in [8], 53.7%; in assay [9], 39.2%; in assay [10], 38.4%.
On to `N#Cc1c(-c2cccc(Cl)c2)cc(-c2cccc(Cl)c2)[nH]c1=O`, for which the growth is 96.5% in assay [1]; 27.1% in [2]; 69% in assay [3]; 90.5% in assay [4]; 82.1% in assay [5]; 83.4% in assay [6]. In addition, the growth was 83.7% in assay [7], 82.7% in assay [8], 90.2% in assay [9] and 57.9% in [10].
As for `CCCCCCCCCCCCCCCCCC1=NCCN1CCOC1=C(Cl)C(=O)c2ccccc2C1=O`, the growth in [1] is 109%; in [2], 21.7%; in assay [3] it was 67.1%; in [4], 55.9%; in assay [5], 102%; in assay [6], 91.2%. The growth in [7] was 108%; in assay [8], 104%; in assay [9], 72.3%; in assay [10], 83.1%.
Turning to `CC1CC(C(C)(C)C)C(=O)C(C(C)(C)C)C1` (stereo not given), the growth in assay [1] was 112%; in assay [2], 102%; in [3], 105%; in [4] it was 109%; in assay [5], 112%; in [6] it was 103%. Further, the growth in assay [7] was 105%; in assay [8], 101%; in [9], 102%; in assay [10], 118%.
For `CC(=O)c1nc(Nc2ccc(C)cc2)sc1C`, the growth in assay [1] is 102%; in assay [2] it was 97.6%; in [3], 113%; in assay [4], 91.3%; in assay [5], 96.2%; in assay [6] it was 91%. The growth in assay [7] is 104%; in assay [8], 101%; in assay [9], 92.1%; in [10], 97.1%.
For the molecule `c1ccc(-c2nc([P+](c3ccccc3)(c3ccccc3)c3ccccc3)c(N3CCOCC3)o2)cc1`, the growth is 18.6% in [1]; 10.4% in assay [2]; 4.6% (active) in assay [3]; -14.8% (active) in assay [4]; -4.62% (active) in assay [5]; 18.3% in [6]. The growth in assay [7] is 0.0601% (active); in assay [8], 6.52% (active); in assay [9] it was -9.47% (active); in assay [10], 4.76% (active).
Consider `CCCCCCCCCOc1c(OC)cc(C2CC(=O)Nc3c2c(C)nn3-c2nc3ccccc3[nH]2)cc1OC` (stereo not given), for which the growth in assay [1] was 1.94% (active); in assay [2] it was 9.07% (active); in assay [3], -58.3% (active); in assay [4], -75% (active); in [5], -83.4% (active); in assay [6], -58.8% (active). The growth in assay [7] is -59.1% (active); in assay [8], -86.3% (active); in assay [9] it was 15.5%; in assay [10], -25.5% (active).
As to `CCCCCc1nc2c(c3c1CCCC3)CCCC2`, the growth is 114% in assay [1]; 37.3% in assay [2]; 102% in [3]; 104% in [4]; 80% in assay [5]; 105% in assay [6]. The growth in assay [7] was 81.6%; in [8], 93.2%; in assay [9] it was 82.5%; in [10], 103%.
`O=c1c2c3c(sc2n2c(-c4cn(-c5ccccc5)nc4-c4ccc(Cl)cc4)nnc2n1Cc1ccccc1)CCCC3`: the growth in assay [1] is 103%; in assay [2] it was 89.7%; in assay [3] it was 97.4%; in assay [4] it was 80.3%; in assay [5], 94.5%; in [6], 99.7%. In addition, the growth in assay [7] is 98.5%; in assay [8] it was 90.3%; in assay [9] it was 118%; in assay [10], 60.3%.
